Assay outcomes (PubChem)
Hits are enriched below; roughly 3.5% of the tested compounds scored in any of these assays.
GPR151 activ – activates the human receptor GPR151 | Q8TDV0 | PathHunter beta-arrestin GPR151 cells, luminescence | activation, % at 11.2 µM | 650,000 tested, 1% active; in the data active means activation above about 4.9%;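 further: 0% = median of compound wells and 100% = cells with positive control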
TEAD-YAP inh – TEAD-YAP interaction inhibition. 640,000 tested, 1.4% active. HEK-TIYL cells, TEAD-Gal4/YAP UAS-luciferase luminescence. AID 1259422. inhibition, % at 9.12 µM; in the data active means inhibition above about 32%;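 further: 0% = median of test compound wells and 100% = reference inhibitor wells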
FBW7 activator – activators of human E3 ligase FBW7 | Q969H0 | AlphaScreen FBW7–phospho-cyclin E peptide binding, activator screen | 650,000 tested, 0.13% active | normalized activity (activation), % at 26.1 µM; in the data active means normalized activity above about 1.9%;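 further: purified mutant Fbw7 with reduced substrate affinity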
Target sequence (Q969H0 whole entry, looked up): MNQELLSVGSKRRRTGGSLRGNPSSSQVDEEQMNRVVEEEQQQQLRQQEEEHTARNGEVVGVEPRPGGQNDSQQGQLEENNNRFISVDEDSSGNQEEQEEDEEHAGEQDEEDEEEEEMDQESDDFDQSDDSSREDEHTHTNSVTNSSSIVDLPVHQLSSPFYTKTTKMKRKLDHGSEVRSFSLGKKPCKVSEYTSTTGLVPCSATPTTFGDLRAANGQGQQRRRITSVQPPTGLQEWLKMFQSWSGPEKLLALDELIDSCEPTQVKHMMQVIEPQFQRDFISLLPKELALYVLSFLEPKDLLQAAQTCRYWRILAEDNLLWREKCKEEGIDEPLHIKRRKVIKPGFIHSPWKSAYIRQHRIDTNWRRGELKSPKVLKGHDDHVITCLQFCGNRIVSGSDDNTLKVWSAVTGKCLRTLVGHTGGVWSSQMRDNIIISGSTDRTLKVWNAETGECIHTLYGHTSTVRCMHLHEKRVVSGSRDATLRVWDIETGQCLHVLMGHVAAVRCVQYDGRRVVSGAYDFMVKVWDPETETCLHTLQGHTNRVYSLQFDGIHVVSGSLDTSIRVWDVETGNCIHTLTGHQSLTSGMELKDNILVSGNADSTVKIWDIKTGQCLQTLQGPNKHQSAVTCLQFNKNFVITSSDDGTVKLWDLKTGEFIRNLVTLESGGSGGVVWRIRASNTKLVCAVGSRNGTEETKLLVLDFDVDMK
MITF primary – human MITF inhibition, primary screen; AID 1259374; 650,000 tested, 0.91% active; O75030; inhibition, % at 2.6 µM; AlphaScreen MITF homodimerization, bead proximity signal; in the data active means inhibition above about 50%;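 further: 0% = vehicle wells with protein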
* marks the source's active call; other numbers are inactive results; nt = no result given.

SMILES | GPR151 activ | TEAD-YAP inh | FBW7 activator | MITF primary
O=C(Nc1ccc([N+](=O)[O-])cc1)c1cccc(S(=O)(=O)Nc2cccc(F)c2)c1 | 0 | 33* | 0 | -11
OCCN1CCN(c2ncnc3ccc(Br)cc23)CC1 | 0 | 39* | 0 | -18
CCOC(=O)c1c(-c2ccccc2)oc2ccc(NS(=O)(=O)c3ccccc3)cc12 | 0 | 0 | 0 | -5
c1ccc(CNc2nc(Nc3cnccn3)nc3nc[nH]c23)cc1 | 3 | 17 | 11* | 5
COc1cccc(CN2CCN(C(C)C)C(CCO)C2)c1O (stereo not given) | -2 | 12 | 0 | 11
COC(=O)c1ccc(CN[C@H]2C[C@@H](C(=O)NC(C)C)N(Cc3ccccc3)C2)cc1 | 0 | 8 | 0 | 19
CCC(C)C1(c2ccccc2)SC(NC(C)=O)=NN1C(C)=O (stereo not given) | -1 | 38* | 0 | 9
COc1ccc(CCNc2nc(-c3cccs3)ncc2C)cc1 | 2 | 44* | 0 | 10
CN1CCc2c1nc1ccccc1c2NC(=O)C12CC3CC(CC(C3)C1)C2 | 1 | 2 | 0 | 12
COC(=O)/C=C\C(=O)Nc1ccc(Br)c(C)c1 | 1 | 47* | 0 | -3
O=C(CSc1ccc(Cl)cc1)NNC(=O)c1ccc(O)cc1 | 1 | -5 | 0 | -1
COCCCNC(=O)/C(C#N)=C/c1cc(C)n(-c2sc3c(c2C#N)CCCC3)c1C | 0 | 59* | 0 | -7
CCN(CC)c1ccc(NC(=O)C2CC3CCCN3C23C(=O)N(C)c2ccccc23)c(C)c1 (stereo not given) | 0 | -6 | 0 | 5
O=C(c1ccc(OC(F)(F)F)cc1)N1CCN2C(=O)[C@@H]3CCCN3C(=O)[C@H]2C1 | 0 | -2 | 0 | -3
O=C(NCC1COc2ccccc2O1)c1cnc(N2CCN(c3ccccn3)CC2)c2ccccc12 (stereo not given) | 0 | 41* | 0 | -6
O=C(NC1CCCCC1)c1cccc(N2CCCC2=O)c1 | 0 | 14 | 0 | 3
CCOC(=O)c1c(CN2CCN(CC#N)CC2)n(-c2ccccc2)c2cc(Br)c(OC(C)=O)cc12 | 0 | 4 | 0 | 12
Cc1cc(NCc2cccc(C(F)(F)F)c2)nc(N2CCCC2CO)n1 (stereo not given) | 3 | 42* | 0 | 0
CCC(C)(C)NC(=O)C(OC(=O)c1ccco1)c1ccc(C)cc1 (stereo not given) | 0 | -3 | 1.9* | 8
CC(C)CO/N=C1\C[C@@H](O)[C@@H](O)[C@@H]2[C@@H]3C(=O)N(Cc4ccccc4)C(=O)[C@@H]3CC[C@H]12 | 0 | nt | 0 | 8
Cc1csc(NC(=O)c2sc3nc4c(c(C(F)(F)F)c3c2N)CCCC4)n1 | 1 | 65* | 0 | 12
Cc1noc(/C=C\c2ccc(N3CCOCC3)cc2)c1[N+](=O)[O-] | -1 | -11 | 0 | -2
CCOc1cc(CN2CCN(Cc3cccc(OC)c3)CC2)ccc1OC | 0 | 0 | 0 | 24
OCc1ccc(-c2cnc3ccc(NCc4ccc5c(c4)OCO5)nn23)cc1 | -1 | 58* | 1 | 11
COC(=O)C1=CN(C)C=C(C(=O)OC)C1c1ccc(OCc2ccccc2)c(OC)c1 | 2 | -18 | 0 | -5
SMILES | GPR151 activ | TEAD-YAP inh | FBW7 activator | MITF primary
Cc1nc(C(C)NC(=O)c2cc(COc3ccc(F)cc3F)on2)cs1 (stereo not given) | 0 | -4 | 2.0* | 9
N#Cc1ccc(OCC(=O)N2C(=O)c3ccccc3S2(=O)=O)cc1 | 0 | 9 | 0 | 1
Cc1c(C(=O)NCc2cccnc2)oc2ccc3c(c12)C(=O)CC1(CCCC1)O3 | 0 | 40* | 0 | 5
CCCC(=O)NC(c1ccc(OC)c(OC)c1)c1ccc2cccnc2c1O (stereo not given) | 0 | 88* | -2 | 45
CCCS(=O)(=O)c1ncc(Cl)c(C(=O)Nc2ccc(OC)cc2)n1 | -2 | 34* | 1 | 16
FC(F)(F)c1cccc(CNc2nc(-c3ccc(N4CCOCC4)nc3)nc3nc[nH]c23)c1 | 1 | 3 | 18* | 10
Cc1ccc(C(=O)c2ccc(N)cc2)cc1C | 2 | 52* | 0 | 34
CCN(CC)c1nc(Nc2cnccn2)nc(NC2CC2)n1 | 0 | -1 | 0 | -6
COc1cc(Nc2nc(Nc3cc(OC)c(OC)c(OC)c3)c3ncn(-c4ccsc4)c3n2)cc(OC)c1OC | 3 | 50* | 0 | 2
NC1=NC(=O)/C(=C/C=C/c2ccc([N+](=O)[O-])o2)S1 | 0 | 35* | 0 | 98*
CCCCCCNC(=O)c1ccc2c(c1)NC(=O)C(CSCc1ccccc1C)N2 (stereo not given) | 1 | 8 | 0 | 1
Cc1cc(NS(=O)(=O)c2ccc(NC(=O)CCCOc3ccccc3)cc2)no1 | 0 | 2 | 0 | 7
O=C1CCCN1CCCNc1nc(N2CCN(c3ccccn3)CC2)nc2c1ncn2-c1ccccc1 | -1 | 56* | 0 | -13
Cc1ccc(-n2nc3cc(C)c(NC(=O)COc4ccc(Cl)cc4Cl)cc3n2)cc1 | 2 | 5 | 0 | 0
